# Compound activity: PubChem BioAssay, National Center for Advancing Translational Sciences (NCATS)
# Sampled rows, rich in hits. Any-hit rate of the full collection: about 7%.
# PI5P4Ka inh: PI5P4K alpha (human) kinase inhibition; P48426; PI5P4Kalpha enzyme, ADP-Glo luminescence, 60 min; stronger effect = lower value; max response, %; actives 1.2% (n = 330,000); active = max response of -50% or lower; inconclusive = between -30% and -50%; inactive = -30% or higher; also: value at the top dose of about 77 µM
# Target sequence (P48426 whole entry, looked up): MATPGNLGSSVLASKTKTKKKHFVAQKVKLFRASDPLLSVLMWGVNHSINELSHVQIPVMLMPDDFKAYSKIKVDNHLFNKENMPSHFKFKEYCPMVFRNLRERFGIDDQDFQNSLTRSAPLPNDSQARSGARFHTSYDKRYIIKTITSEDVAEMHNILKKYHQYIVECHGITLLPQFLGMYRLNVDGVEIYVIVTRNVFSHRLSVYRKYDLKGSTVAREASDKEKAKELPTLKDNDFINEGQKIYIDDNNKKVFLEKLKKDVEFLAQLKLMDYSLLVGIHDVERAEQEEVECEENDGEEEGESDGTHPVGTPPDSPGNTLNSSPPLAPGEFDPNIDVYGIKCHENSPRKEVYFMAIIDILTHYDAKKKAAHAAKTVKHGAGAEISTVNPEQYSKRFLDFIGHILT
#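 ADP-Glo luminescence end-point read after a 60 min room-temperature kinase reaction of PI5P4Kalpha plus substrate, initiated with ATP at 5 microM final. Buffer: 0.038 M HEPES pH 7.4, EGTA, 0.1% CHAPS, 5% DMSO.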
# HP1b binding inh: inhibitors of HP1-beta chromodomain binding to methylated histone tails. AlphaScreen HP1-beta / biotin-H3K9me3 peptide binding. Potency, µM (doses to about 114 µM), hits mostly inhibitors. actives 0.56% (n = 390,000). AID 540317; also: nearly all actives have a fitted effect of over 70% in size
# Target sequence (P83916 whole entry, looked up): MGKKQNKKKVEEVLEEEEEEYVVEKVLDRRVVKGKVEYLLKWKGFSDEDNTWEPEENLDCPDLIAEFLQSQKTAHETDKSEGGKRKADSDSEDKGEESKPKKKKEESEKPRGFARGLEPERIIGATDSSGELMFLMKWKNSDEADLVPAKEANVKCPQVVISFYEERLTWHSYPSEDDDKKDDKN
#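 Compound inhibition of the preformed complex between 50 nM HP1-beta and 50 nM biotinylated H3K9me3 peptide was read by AlphaScreen. Buffer was PBS pH 7.4 with 0.01% Tween-20. Incubations ran 30 min at room temperature, with 10 ug/mL donor/acceptor beads.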
# PLK1 PBD block: blocks phosphopeptide binding to human PLK1 polo-box domain. P53350. actives 2.8% (n = 360,000). AID 720504. Potency, µM, actives largely listed as inhibitors. Plk1 PBD binding of FITC phosphopeptide, fluorescence polarization; also: series mostly up to about 57 µM; nearly all actives have a fitted effect of over 65% in size
# JMJD2A Tudor: blocks the human JMJD2A Tudor domain; AlphaScreen JMJD2A-Tudor / H3K4me3 peptide binding; actives 4.4% (n = 390,000); Potency, µM (highest dose often 114 µM), actives largely listed as inhibitors; O75164; also: nearly all actives have a fitted effect of over 50% in size
# BAZ2B block: BAZ2B (human) inhibition; AID 504333; actives 4.4% (n = 360,000); AlphaScreen BAZ2B-H3K14Ac peptide displacement; Potency, µM (doses to about 114 µM), actives largely listed as inhibitors; Q9UIF8; also: nearly all actives have a fitted effect of over 60% in size
#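 BAZ2B 50 nM plus b-H3(5-23)K14Ac 50 nM, PBS pH 7.4/0.01% Tween-20, 30 min RT; compound added (max 110 uM), 30 min RT; streptavidin donor/Ni-chelate acceptor beads 10 ug/mL final, 20 min dark; AlphaScreen read.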
# GCN5L2 inh: inhibitors of human GCN5L2 histone acetyltransferase | GCN5L2 HAT assay, ThioGlo1 CoA-SH fluorescence | Potency, µM (series often up to 58.9 µM), actives largely listed as inhibitors | actives 0.21% (n = 390,000) | AID 504327
#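 Free CoA generated was detected with ThioGlo1 (50uM) fluorescence at Ex340nm/Em540nm, read immediately and after 20 min at room temperature. Enzyme, 20 nM in HEPES pH 7.5 buffer, saw compounds 15 min before adding 75uM H3(1-25) peptide and 70uM acetyl-CoA.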
# Hits are given with their value; i = inactive; ? = inconclusive; nt = no result shown; [ ] = dose if it differs, or a comment. Unless noted, calls follow the shape of the dose curve; as a rule, active = well fitted curve in the direction sought with a large enough effect; inconclusive = small, poorly fitted or top-dose-only effect, or another doubt; inactive = no such curve, though single readings can be large; an effect the other way counts as inactive or inconclusive.
SMILES,PI5P4Ka inh,HP1b binding inh,PLK1 PBD block,JMJD2A Tudor,BAZ2B block,GCN5L2 inh
O=C(N1CCCC1)C12CC3CC(CC(Cl)(C3)C1)C2,i,i,i,i,i,i
COC(=O)/C(C#N)=C/c1c[nH]c2ccccc12,i,i,i,i,i,i
CCCNC(=O)c1ccc(N2CCC3(CC2)CC(c2ccccc2)=NO3)c(NC(=O)c2cccc(OC)c2)c1,i,i,27µM,56µM,?,i
Cc1cc(C)c(S(=O)(=O)c2ccc(C(C)(C)C)cc2)c(Cl)n1,i,i,i,i,i,i
CCOc1cc(C2NC(=O)N(C)C(C)=C2[N+](=O)[O-])ccc1OC(C)=O (stereo not drawn),i,i,i,i,i,i
CCN1CCN(Cc2ccc(NC(=O)c3ccc(C)c(NC(=O)c4nccn4C)c3)cc2C(F)(F)F)CC1,i,i,i,i,i,i
COc1cccc(-c2nn(C)c3sc(C(=O)N4CCN(c5cccc(C(F)(F)F)c5)CC4)cc23)c1,nt,i,nt,i,nt,i
Cc1ccc(C(C)NC(=O)/C(C#N)=C\c2c(C)[nH]c3ccccc23)cc1 (stereo not drawn),nt,i,24µM,?,i,i
CCOc1ccc(C(C)=O)cc1COc1ccc(-c2nnco2)cc1,i,i,i,i,50µM,i
C[C@H](CO)N1C[C@H](C)[C@@H](CN(C)S(=O)(=O)c2ccccc2C#N)OCc2cnnn2CCCC1=O,i,nt,i,nt,nt,nt
O=C1N(O)C2(C=CCCC2)/C(=N\O)C12CCCCC2 (stereo not drawn),i,i,30µM,i[11.4 µM],nt,i
COc1ccc(-c2cc3ccccc3[nH]2)cc1,i,?,i,7.1µM,i,i
CN(C)/C=N/c1sc2c(c1C#N)CCCC2,i,i,i,i,?,i
Cc1ccc(C)c2[nH]c(=O)c(CCNC(=O)c3ccco3)cc12,i,i,i,i,nt,i
O=C(CC1C(=O)NCCN1Cc1ccc(Cl)c(F)c1)NC1CCC1 (stereo not drawn),i,i,i,i,i,?
CC(C)(C)OC(=O)N1CCCC(C(=O)Nc2ccc(C(=O)N3CCCC3)cc2)C1 (stereo not drawn),i,i,i,i,nt,i
O=C(Nc1ccccc1)C1Cc2c(-c3ccco3)ccnc2O1 (stereo not drawn),i,nt,i,nt,nt,nt
Cc1ccccc1S(=O)(=O)Cc1ccc(C(=O)NC2CCCCC2)o1,i,i,21µM,?,i,i
CC1CC(C)CN(CCOc2ccccc2-c2ccccc2)C1 (stereo not drawn),i,i,i,13µM,i,i
CC(=O)c1ccc(S(=O)(=O)NCC(=O)NC(c2nc3ccccc3[nH]2)C(C)C)cc1 (stereo not drawn),i,i,19µM,i,nt,i
O=C(/C=C/c1cccs1)Nc1scc(-c2ccccc2)c1C(=O)O,?,?,?,7.1µM,nt,i
CCOc1ccc(CCNC(=O)c2cn(CC)c3ccc(S(=O)(=O)N4CCCCCC4)cc3c2=O)cc1OCC,nt,i,nt,?,nt,i
CCc1cc(=O)oc2c(CN3CCCC3)c(O)c(Cl)cc12,nt,i,i,i,i,i
O=c1nc(SCc2c(F)cccc2Cl)nc(-c2ccccc2)[nH]1,i,i,27µM,i,i,i
CCOC(=O)C(C)Sc1ccc2nnc(-c3ccc(F)cc3)n2n1 (stereo not drawn),nt,i,?,i,i,i
SMILES,PI5P4Ka inh,HP1b binding inh,PLK1 PBD block,JMJD2A Tudor,BAZ2B block,GCN5L2 inh
O=C1Nc2ccccc2/C1=N\N=C\c1ccc(O)c(O)c1,-56,32µM,i,?,40µM,i
O=C(CCCN1C(=O)/C(=C/c2ccc3c(c2)OCO3)SC1=S)Nc1ccc(C(=O)O)cc1,i,i,i,?,i,i
Cc1ccc(C)c(N2CCN(C(=O)Cn3cnc4sc(C)c(S(=O)(=O)N5CCN(c6ncccn6)CC5)c4c3=O)CC2)c1,nt,i,nt,i,i,i
Cc1ccc(NC(=S)N(CCCN2CCOCC2)Cc2cccs2)c(C)c1,i,i,18.9µM,i,i,i
COC(=O)c1cc2n3ccccc3c(C)c(-c3ccccc3)c-2c1C(=O)OC,i,?,i,?,45µM,i
O=C(NNS(=O)(=O)c1ccccc1[N+](=O)[O-])c1cccc(Br)c1,i,i,i,11µM,i,i
NC(=O)c1ncn([C@@H]2O[C@H](CNCc3ccc(OCC(=O)Nc4ccccn4)cc3)[C@@H](O)[C@H]2O)n1,i,i,i,i,nt,nt
COc1cc(/C=C2\C(=O)N(c3ccc(S(N)(=O)=O)cc3)N=C2C)ccc1OC(=O)c1ccco1,i,i,3.8µM,?,?,i
Cc1ccccc1NCCNc1ccccc1C,nt,i,i,i,?,i
Cc1cccc(C)c1OCC(=O)Nc1c(C(=O)c2ccc(Br)cc2)oc2ccccc12,nt,i,nt,i,i,i
O=C(CC(C(=O)O)N1CCOCC1)Nc1ccc(Cl)cc1 (stereo not drawn),nt,i,i,45µM,i,i
COc1ccc(CNC(=O)C2=C(C)C(=O)OC23CCN(C(C)=O)CC3)cc1,nt,i,nt,i,i,i
CC(C)(C)N/N=C1\CC(c2ccccc2)Oc2ccccc21 (stereo not drawn),i,i,30µM,i,i,i
Cc1ccccc1OCCOC(=O)c1cc(S(=O)(=O)N2CCOCC2)ccc1C,i,nt,i,nt,nt,nt
COc1cc(C2C=C(C34CC5CC(CC(C5)C3)C4)NC(=S)N2)cc(OC)c1OC (stereo not drawn),i,i,i,i,i,i
O=C(N/N=C\c1ccc(-c2ccccc2[N+](=O)[O-])o1)C1COc2cc3ccccc3cc2O1 (stereo not drawn),i,i,i,?,?,22µM
O=C(COc1ccc(Br)cc1)Nc1ccc(C(=O)OC2CCCCC2)cc1,nt,i,nt,i,i,i
CCOC(=O)CN(C(=O)c1snc(C(N)=O)c1N)C(C(=O)NC1CCCCC1)c1ccc(F)cc1 (stereo not drawn),i,i,i,?,79µM,i
CCOc1ccc(NC2=NCC(=O)N2CCc2ccccc2)cc1,i,i,i,i,79µM,i
CCS(=O)(=O)C1=NN2C(=N)/C(=C\c3ccc(OC(=O)c4ccco4)c(OC)c3)C(=O)N=C2S1,-57,i,?,?,i,i
O=C1/C(=C/c2ccco2)CCc2ccccc21,i,?,i,i,40µM,i
CCc1ccccc1NC(=O)CN(C)C(=O)Cn1cc(C(F)(F)F)cc(Cl)c1=O,i,i,i,i,i,i
Brc1ccc(OCCCCCN2CCOCC2)cc1,i,i,i,3.2µM,35µM,i
C[C@H](Nc1ccc(C(F)(F)F)cc1[N+](=O)[O-])C(=O)O,i,i,i,i,i,i
CCCCCNC(=O)C(c1ccc(OC)cc1)n1c(=O)c(-c2ccco2)nc2ccccc21 (stereo not drawn),i,nt,i,nt,nt,nt
SMILES,PI5P4Ka inh,HP1b binding inh,PLK1 PBD block,JMJD2A Tudor,BAZ2B block,GCN5L2 inh
Cc1ccc(NC(=O)c2cccc3c(=O)c4c([nH]c23)CCCC4)c(C)c1,nt,i,nt,i,i,i
OCC1OC(n2cnc3c(=S)nc[nH]c32)C(O)C1O (stereo not drawn),nt,?,nt,20µM,nt,i
CC(=O)Oc1ccc2c(c1)O/C(=C\c1ccncc1)C2=O,-53,i,?,i,i,i
COc1cccc(-n2c(-c3ccco3)nc3c(cnn3-c3ccccc3C)c2=O)c1,nt,i,nt,?,nt,i
CCCC(C)NCC(=O)Nc1ccccc1-c1ccccc1 (stereo not drawn),i,?,i,1.12µM,?,i
Cc1cccc(C)c1NC(=O)C(c1ccc(C#N)cc1)n1c(=O)c(-c2ccccc2)nc2ccccc21 (stereo not drawn),i,nt,i,nt,nt,nt
CN(Cc1ccsc1)C(=O)CCc1nnc(Cc2c[nH]c3ccccc23)o1,i,i,23.8µM,44.7µM,i,i
CC1=NN(c2ccccc2)C(=O)/C1=C\c1sccc1C,i,?,10.6µM,?,7.08µM,i
